The source of these data is PubChem BioAssay (NCATS).

Values joined by “and” are separate entries in the source; they are usually repeats but may differ in a detail not shown here. Identical values can stand only once. Results filed as inconclusive are left out. Unmarked numbers belong to inactive results. Active and inactive are the calls of the source. Calls come from the whole dose curve; as a rule, active = well fitted curve in the direction sought with a large enough effect; inconclusive = small, poorly fitted or top-dose-only effect, or another doubt; inactive = no such curve, though single readings can be large; an effect the other way counts as inactive or inconclusive. Peptide text beside a SMILES is read from it.

One test relates to Es-2. Put plainly: Primary qHTS to identify gynecologic anti-cancer compounds using libraries of approved drugs and bioactive compounds (AID 1345084). Note: nearly all actives have a fitted effect of over 55% in size. The note with it: Gynecologic cancer cell panel viability, ATPlite luminescence, 48 h; series mostly up to 57.5 µM. The procedure, abridged: (§1)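 Luminescence from the ATPlite ATP-monitoring reagent indicates viable cell number; lower signal means cytotoxicity. Cells received compound 16 h after seeding and were exposed for 48 h across five concentrations.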

For a further test, the system named is HeLa. The test is described as above. The note with it: Gynecologic cancer cell panel viability, ATPlite luminescence, 48 h; series mostly up to 57.5 µM. The procedure, abridged:
as §1
Background: Cellular ATP, detected with luciferase, serves as a proxy for viable cell number.

The next test concerns Hek293T. Described as above. The note with it: Gynecologic cancer cell panel viability, ATPlite luminescence, 48 h, control line for the selectivity index; series mostly up to 57.5 µM. The procedure, abridged:
as §1

A further test has as its system JEG-3. The test is described as above. The note with it: Gynecologic cancer cell panel viability, ATPlite luminescence, 48 h; series mostly up to 57.5 µM. The procedure, abridged:
as §1

The subject of the next test is OV90. Described as above. As to conditions: Gynecologic cancer cell panel viability, ATPlite luminescence, 48 h; series mostly up to 57.5 µM. The procedure, abridged:
as §1

The next test has as its system PA-1. Described as above. As to conditions: Gynecologic cancer cell panel viability, ATPlite luminescence, 48 h; series mostly up to 57.5 µM. Put shortly:
as §1

The test system of another test is SKOV3. Described as above. As to conditions: Gynecologic cancer cell panel viability, ATPlite luminescence, 48 h; series mostly up to 57.5 µM. The procedure, abridged: as §1
The next test relates to Tov-21-G. Described as above. The note with it: Gynecologic cancer cell panel viability, ATPlite luminescence, 48 h; series mostly up to 57.5 µM. Put shortly:
as §1

A further test relates to Tov112D. Described as above. The note with it: Gynecologic cancer cell panel viability, ATPlite luminescence, 48 h; series mostly up to 57.5 µM. Put shortly: as §1
Test [1] in a line: Drug repurposing screens with cells derived from glioblastoma tumor samples (AID 1345199). Note: nearly all actives have a fitted effect of over 40% in size. The note with it: GBM patient neurospheres viability, ATP luminescence, 48 h. Put shortly:
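Primary testing used CD133+ neurospheres from four GBM patients, seven concentrations, 48 h exposure and ATP-based viability; confirmation added three slower-growing patient lines.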

Where [2] appears, read: at 20 µM (top of the series), tumour line C.
Setting [3] is: at 46.1 µM (top of the series), tumour line C.
[4] abbreviates: at 21.2 µM (top of the series), tumour line B.
The mark [5] stands for this setting: at 21.2 µM (top of the series), tumour line D.
Setting [6] is: at 45.9 µM (top of the series), tumour line B.
[7] abbreviates: at 45.9 µM (top of the series), tumour line D.
% is set by controls: 0 for no effect and ±100 for the full control effect; potency is the fitted concentration of half-maximal effect.

As to `Clc1ccc(C(Cn2ccnc2)OCc2c(Cl)cccc2Cl)c(Cl)c1` (configuration not stated), the Potency entry in the test with Es-2, in the test on HeLa, in the test on Hek293T, in the test on JEG-3, in the test with OV90 and in the test on PA-1 was “inactive” in each case. For the same molecule, the Potency entry in the test with SKOV3, in the test with Tov-21-G and in the test on Tov112D was “inactive” throughout. Moreover, the activity, negative = cell killing in test [1] (setting [2]) was -9.14%. Besides, the Potency was 7.94 µM (active) in test [1] (tumour line A) and 7.08 µM (active) in test [1] (tumour line D).
On to `S=c1nc[nH]c2nc[nH]c12`, for which the Potency in the test with Es-2 was 5.62 µM (active); in the test on HeLa, 5.62 µM (active); in the test with Hek293T it was 15.8 µM (active); in the test with JEG-3, 3.55 µM (active); in the test with OV90, 7.08 µM (active); with PA-1 it was 3.16 µM (active). For the same molecule, the Potency in the test with Tov-21-G is 3.16 µM (active); in the test with Tov112D it was 8.91 µM (active); in [1] (tumour line A), 5.01 µM (active). Besides, the Potency result in the test with SKOV3 was “inactive”. The activity, negative = cell killing in test [1] (setting [3]) is -28%.
For the molecule `CCc1nc(N)nc(N)c1-c1ccc(Cl)cc1`, the Potency with Es-2 is 4.47 µM (active); with HeLa it was 14.1 µM (active); in the test with Hek293T, 7.94 µM (active); with OV90, 7.94 µM (active); in the test on PA-1, 7.94 µM (active); in the test on Tov-21-G, 3.16 µM (active). Besides, the Potency in the test with Tov112D was 14.1 µM (active). For the same molecule, the Potency result in the test with JEG-3 and in the test with SKOV3 was “inactive” in each case.
Turning to `COC(=O)C1=C(C)NC(C)=C(C(=O)OC(C)C)C1c1cccc2nonc12` (configuration not stated), the Potency entry in the test with Es-2, in the test on HeLa, with Hek293T, in the test with JEG-3, in the test on OV90 and in the test on PA-1 was “inactive” in each case. In addition, the Potency entry with SKOV3, with Tov-21-G and in the test with Tov112D was “inactive” each time. Besides, the activity, negative = cell killing in test [1] (setting [2]) is -16.7%; in test [1] (setting [4]), -11.5%; in [1] (setting [5]), -1.17%.
Consider `CC1=C(C(=O)O)N2C(=O)[C@@H](NC(=O)[C@H](N)C3=CCC=CC3)[C@H]2SC1`, for which the Potency result in the test on Es-2, with HeLa, in the test with Hek293T, with JEG-3, in the test on OV90 and in the test on PA-1 was “inactive” each time. The Potency result with SKOV3, in the test on Tov-21-G and in the test on Tov112D was “inactive” throughout. For the same molecule, the figures for the activity, negative = cell killing in [1] (setting [6]), in [1] (setting [7]) and in [1] (setting [3]) were -8.4%, -14.2% and -3.66%, respectively.
On to `O=C(NCCO[N+](=O)[O-])c1cccnc1`, for which the Potency entry in the test on Es-2, with HeLa, in the test with Hek293T, in the test with JEG-3, in the test with OV90 and in the test with PA-1 was “inactive” in each case. The Potency result in the test on SKOV3, with Tov-21-G and with Tov112D was “inactive” in each case. Also, the activity, negative = cell killing in test [1] (setting [6]) is -0.47%; in test [1] (setting [7]), -18.1%; in test [1] (setting [3]) it was -10.1%.
For `CN1C(C(=O)Nc2ccccn2)=C(O)c2sccc2S1(=O)=O`, the Potency entry with Es-2, in the test with HeLa, with Hek293T, in the test on JEG-3, in the test on OV90 and in the test with PA-1 was “inactive” throughout. Further, the Potency entry in the test with SKOV3, in the test with Tov-21-G and with Tov112D was “inactive” throughout. Also, the figures for the activity, negative = cell killing in test [1] (setting [2]), in test [1] (setting [4]) and in [1] (setting [5]) were 2.25%, -11.7% and -11.3%, respectively.
For `CC(=O)O[C@H]1C(=O)[C@@]2(C)C([C@H](OC(=O)c3ccccc3)[C@]3(O)C[C@H](OC(=O)[C@H](O)[C@@H](NC(=O)c4ccccc4)c4ccccc4)C(C)=C1C3(C)C)[C@]1(OC(C)=O)CO[C@@H]1C[C@@H]2O` (some centres not stated), the Potency is 0.282 µM (active) with Es-2 and 0.0794 µM (active) in the test with HeLa. Further, the Potency result in the test with Hek293T, in the test with JEG-3 and with OV90 was “inactive” each time.
Turning to `CC1=C(C)C(=O)C(C(CCCCCC(=O)O)c2ccccc2)=C(C)C1=O` (configuration not stated), the Potency result in the test with Es-2, in the test on HeLa, with Hek293T, with JEG-3, in the test with OV90 and in the test with PA-1 was “inactive” each time. Also, the Potency result with SKOV3, with Tov-21-G and in the test on Tov112D was “inactive” each time. In addition, the activity, negative = cell killing in [1] (setting [6]) was -10.7%; in test [1] (setting [7]) it was 17%.
For the molecule `N=C(N=C(N)N)N1CCOCC1`, the Potency result in the test on Es-2, with HeLa, in the test on Hek293T, in the test on JEG-3, with OV90 and in the test with PA-1 was “inactive” throughout. In addition, the Potency result with SKOV3, in the test on Tov-21-G and in the test with Tov112D was “inactive” each time. For the same molecule, the activity, negative = cell killing was 4.28% in [1] (setting [4]) and -14.6% in [1] (at 21.3 µM (top of the series), tumour line A).
On to `O=C(O)c1cccc(-c2noc(-c3ccccc3F)n2)c1`, for which the Potency in the test with Es-2 is 3.16 µM (active) and 6.31 µM (active); in the test on HeLa it was 7.08 µM (active) and 10 µM (active); with Hek293T, 4.47 µM (active) and 7.08 µM (active); with JEG-3, 7.94 µM (active) and 11.2 µM (active); with OV90 it was 12.6 µM (active); in the test on PA-1, 3.55 µM (active) and 7.94 µM (active). For the same molecule, the Potency in the test with SKOV3 was 10 µM (active) and 12.6 µM (active); with Tov-21-G, 5.01 µM (active) and 8.91 µM (active); with Tov112D it was 7.94 µM (active) and 10 µM (active).
`COc1cc2c(N3CCN(C(=O)Nc4ccc(OC(C)C)cc4)CC3)ncnc2cc1OCCCN1CCCCC1`: the Potency entry in the test with Es-2, in the test on HeLa, in the test on Hek293T, in the test with JEG-3, in the test with OV90 and in the test on PA-1 was “inactive” throughout. Further, the Potency result with SKOV3, with Tov-21-G and in the test with Tov112D was “inactive” in each case.
For the molecule `Clc1ccc(C(Cn2ccnc2)OCc2ccsc2Cl)c(Cl)c1` (configuration not stated), the Potency entry with Es-2, with HeLa, in the test with Hek293T, in the test on JEG-3, in the test with OV90 and in the test on PA-1 was “inactive” in each case. In addition, the Potency result in the test with SKOV3, in the test on Tov-21-G and with Tov112D was “inactive” in each case.
For `COC(=O)[C@H](Cc1ccccc1)NC(=O)[C@@H](N)CC(=O)O` (H-Asp-Phe-OMe), the Potency result in the test on Es-2, in the test with HeLa, in the test on Hek293T, with JEG-3, in the test on OV90 and with PA-1 was “inactive” each time. Moreover, the Potency entry with SKOV3, in the test with Tov-21-G and in the test on Tov112D was “inactive” throughout. Moreover, the activity, negative = cell killing in [1] (setting [6]) was -10.7% and -0.538%; in [1] (setting [7]) it was -6.33% and -21.9%; in test [1] (setting [3]), -19.7% and -4.06%.
Turning to `Cc1ccc(S(=O)(=O)NC(=O)NN2CC3CCCC3C2)cc1` (configuration not stated), the Potency result with Es-2, in the test with HeLa, with Hek293T, in the test on JEG-3, in the test on OV90 and in the test on PA-1 was “inactive” each time. Besides, the Potency result with SKOV3, with Tov-21-G and in the test with Tov112D was “inactive” each time. For the same molecule, the activity, negative = cell killing in test [1] (setting [2]) was -7.38%; in test [1] (setting [4]) it was -4.46%; in test [1] (setting [5]), -18.4%.
Take `CC(C)c1ccc2oc3nc(N)c(C(=O)O)cc3c(=O)c2c1`: the Potency was 7.08 µM (active) with Es-2; 7.94 µM (active) in the test with HeLa; 7.08 µM (active) with Hek293T; 7.94 µM (active) with JEG-3; 6.31 µM (active) with OV90; 5.62 µM (active) with PA-1. Besides, the Potency with SKOV3 was 7.08 µM (active); in the test with Tov-21-G, 5.01 µM (active); with Tov112D, 7.94 µM (active).
